Screening results: PubChem BioAssay, National Center for Advancing Translational Sciences (NCATS)
Eya2 phos inh – Eya2 (human) phosphatase inhibition; O00167; recombinant Eya2, OMFP fluorescence dephosphorylation (OMFP is methylfluorescein phosphate); Potency, µM (top dose mostly 76.9 µM), hits mostly inhibitors; 0.006% of 330,000 active; AID 488837
Target sequence (O00167 whole entry, looked up): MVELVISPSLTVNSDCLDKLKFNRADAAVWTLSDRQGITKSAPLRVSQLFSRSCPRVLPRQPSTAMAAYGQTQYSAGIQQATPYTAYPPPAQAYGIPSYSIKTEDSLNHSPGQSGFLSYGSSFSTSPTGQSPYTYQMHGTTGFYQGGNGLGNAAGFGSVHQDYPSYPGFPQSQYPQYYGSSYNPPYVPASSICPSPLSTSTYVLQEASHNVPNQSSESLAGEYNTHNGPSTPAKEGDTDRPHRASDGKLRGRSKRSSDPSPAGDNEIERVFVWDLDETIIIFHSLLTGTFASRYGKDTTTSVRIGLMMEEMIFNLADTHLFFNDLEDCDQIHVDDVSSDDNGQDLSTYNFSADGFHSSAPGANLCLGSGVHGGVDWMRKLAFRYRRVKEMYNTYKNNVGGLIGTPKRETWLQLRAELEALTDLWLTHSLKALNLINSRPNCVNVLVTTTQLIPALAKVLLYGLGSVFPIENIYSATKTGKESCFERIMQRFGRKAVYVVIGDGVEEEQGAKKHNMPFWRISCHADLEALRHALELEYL
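Eya2 protein (added as 0.2 uM solution) was preincubated with compound for 10 min at ambient temperature in 50 mM HEPES pH 7.5, 50 mM NaCl, 5 uM MgCl2, 0.05% BSA, 1 mM DTT. OMFP (added at 50 uM) then reacted 10 min; fluorescence read at 485/525 nm.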
CBFb RUNX1 block – CBF-beta/RUNX1 interaction disruption; Q01196+Q13951; AlphaScreen CBFb-His/RUNX1-biotin binding, biochemical; Potency, µM (top dose mostly 59.8 µM), most hits filed as inhibitors; 230,000 tested, under 10 active
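CBFb-His/RUNX1-biotin, 30 nM each, preincubated 20 min RT; compound 15 min RT; Ni + streptavidin beads 50 ng each, 90 min RT; AlphaScreen read.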
TSHR antagonist – antagonists of human thyroid stimulating hormone receptor. P16473. AID 504810. 0.2% of 330,000 active. activity change, negative = inhibition, % at 11.5 µM. TSHR-expressing cells, TSH-stimulated cAMP HTRF, 2 h; hits give low values;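 active means activity change below a set negative limit, meaning inhibition stronger than a set level, cut at about -70% in these data; inconclusive means activity change between two set negative limits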
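Inhibition of cAMP made by TSHR-expressing cells under TSH stimulation (4nM final, EC80; 2 h, 37 deg C) is quantified with a one-step lysis HTRF kit, anti-cAMP cryptate versus cAMP-d2.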
USP2a inh – USP2a (human) protease inhibition | O75604 | USP2 core, Ub-CHOP2 coupled fluorogenic reporter, 485/531 | Potency, µM (highest dose often 38.3 µM), actives largely listed as inhibitors | 0.01% of 330,000 active | AID 463254
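Deubiquitinase activity read as fluorescence (485/531 nm) after Ub-CHOP2 cleavage activates the enterokinase reporter on its substrate; USP2 core 10nM, Ub-CHOP2 and substrate 25nM each, 30min compound preincubation then 60min RT; data normalized to NEM, curves fitted.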
TRb SRC2 PPI – inhibitors of human thyroid hormone receptor beta-SRC2 interaction | P10828 | TRbeta-SRC2 peptide binding, fluorescence polarization; receptor liganded with 1 µM T3 | Potency, µM (top dose mostly 106 µM), usual class: inhibitors | 0.065% of 280,000 active | AID 1469; further: nearly all actives have a fitted effect of over 50% in size
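Human TRb ligand-binding domain (0.6 uM) is mixed with 20 nM Texas Red SRC2 peptide and 1 uM T3; after compound addition and 5 hr at ambient temperature, polarization is measured and normalized to unbound and bound controls.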
TexasRed fluor – alters Texas Red total fluorescence, flagging assay interference; Potency, µM (series often up to 106 µM); TRb/SRC2 Texas Red total fluorescence interference; 0.29% of 280,000 active; active means well fitted curve in either direction with a large enough effect; inconclusive means small, poorly fitted or top-dose-only effect
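Human TRb ligand-binding domain at 0.6 uM with 20 nM Texas Red SRC2 peptide in Tris buffer containing 1 uM T3 and 5% DMSO, incubated with compound 5 h at ambient temperature. Total fluorescence (555/632 nm) calculated as parallel + 2 × perpendicular.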
Large screens that a line does not name were inactive; [ ] = another dose, or the depositor's remark. A selection: hits, their analogues and other compounds. The true share with any hit is near 0.38%. Unless noted, the call rests on the fitted dose curve; in most records, active means well fitted curve in the direction sought with a large enough effect; inconclusive means small, poorly fitted or top-dose-only effect, or another doubt; inactive means no such curve, though single readings can be large; an effect the other way counts as inactive or inconclusive.

O=C1NN(c2ccccc2)C(=O)/C1=C/c1ccc(-c2ccc(C(=O)O)cc2)o1	none (no result: CBFb RUNX1 block, TRb SRC2 PPI, TexasRed fluor)
O=C(O)CN(CC(=O)O)Cc1cc2c(-c3ccccc3C(=O)O)c3cc(CN(CC(=O)O)CC(=O)O)c(=O)cc-3oc2cc1O	CBFb RUNX1 block inconclusive, TRb SRC2 PPI 6.31µM, TexasRed fluor 39.8µM[fluorescent] (no result: Eya2 phos inh, TSHR antagonist, USP2a inh)
CCN1CCN(C2=C(NS(=O)(=O)c3ccc(C)cc3)C(=O)c3ccccc3C2=O)CC1	TSHR antagonist -79.4 (no result: CBFb RUNX1 block, TRb SRC2 PPI, TexasRed fluor)
COc1ccccc1N1C(=O)c2cccc3c(Cl)ccc(c23)C1=O	TSHR antagonist -98.1 (no result: CBFb RUNX1 block, TRb SRC2 PPI, TexasRed fluor)
O=C(O)c1ccc(N2C(=O)/C(=C/c3ccc(-c4ccc([N+](=O)[O-])cc4)o3)C=C2c2ccccc2)cc1	CBFb RUNX1 block inconclusive, TexasRed fluor 35.5µM[fluorescent]
Nc1nc(-c2c[nH]c3ccccc23)cs1	TexasRed fluor 35.5µM[fluorescent]
CCCCCCCCCCCCCCC(=O)OC	none (no result: Eya2 phos inh, CBFb RUNX1 block, TSHR antagonist, USP2a inh)
CCCCCCC(C)(C)S	none (no result: Eya2 phos inh, CBFb RUNX1 block, TSHR antagonist, USP2a inh)
CCC(=Nc1ccc(N)cc1)C1=C(O)C(C(=O)OC)C(C)(C)CC1=O (stereo not given)	TRb SRC2 PPI 28.2µM, TexasRed fluor 44.7µM[fluorescent]
O=C(O)c1ccccc1-c1c2ccc(=O)cc-2oc2cc(O)ccc12	none (no result: Eya2 phos inh, TSHR antagonist, USP2a inh)
Cc1ccc2nc(-c3ccsc3)c(Nc3ccc(Cl)cc3)n2c1	none (no result: Eya2 phos inh, CBFb RUNX1 block, TSHR antagonist, USP2a inh)
O=C(NCCc1ccc(Cl)cc1)C1CCN(Cc2cc3ccccc3n2Cc2ccccc2)CC1	none (no result: Eya2 phos inh, CBFb RUNX1 block, TSHR antagonist, USP2a inh)
O=S(=O)(O)c1cc(O)c2c(O)c(N=Nc3cc(Cl)ccc3O)c(S(=O)(=O)O)cc2c1	Eya2 phos inh inconclusive (no result: CBFb RUNX1 block, TRb SRC2 PPI, TexasRed fluor)
Nc1ccc(C(=O)OCC(=O)N2CCN(C(=O)c3ccco3)CC2)cc1[N+](=O)[O-]	TexasRed fluor 0.159µM[quencher]
Cc1ccccc1-c1nc2scc(CCNC(=O)c3ccco3)n2n1	none (no result: Eya2 phos inh, CBFb RUNX1 block, TSHR antagonist, USP2a inh)
CCOc1ccc(N(CC(=O)NCc2ccc(OC)cc2)C(=O)CCC(=O)Nc2nccs2)cc1	none (no result: CBFb RUNX1 block, TRb SRC2 PPI, TexasRed fluor)
O=C(Nc1cccc(Cl)c1)c1cc(N=Nc2ccc([N+](=O)[O-])cc2Cl)ccc1O	TSHR antagonist -97.6 (no result: CBFb RUNX1 block)
O=[N+]([O-])c1cccc2ccc(/C=C/c3ccc(Cl)cc3)nc12	none
Cc1onc(-c2ccccc2)c1NC(=O)N(Cc1ccccc1)C(C)C	TSHR antagonist -117.3
NC(=O)c1ccc(SCC(=O)OCC(=O)N2CCN(C(=O)c3ccco3)CC2)c([N+](=O)[O-])c1	none (no result: CBFb RUNX1 block, TRb SRC2 PPI, TexasRed fluor)
CC1=C(C(=O)OCC2CCCCC2)C(c2ccc(Cl)cc2)CC(=O)N1 (stereo not given)	none (no result: Eya2 phos inh, CBFb RUNX1 block, TSHR antagonist, USP2a inh)
CC(C)CCC[C@@H](C)[C@@H]1CC[C@H]2C3=CC=C4CC(O)CC[C@]4(C)[C@H]3CC[C@@]21C (stereo not given in full)	CBFb RUNX1 block inconclusive (no result: Eya2 phos inh, TSHR antagonist, USP2a inh)
Cc1cccn2c(=O)c(C(=O)NC(C)c3ccccc3)c(O)nc12 (stereo not given)	none (no result: Eya2 phos inh, CBFb RUNX1 block, TSHR antagonist, USP2a inh)
CCN(CC)c1ccc(C(=O)OCC(=O)N2CCCC2)cc1	Eya2 phos inh inconclusive, TSHR antagonist -111.5 (no result: CBFb RUNX1 block, TRb SRC2 PPI, TexasRed fluor)
CC(=O)c1ccc(N(C(=O)CNC(=O)c2ccco2)C(C(=O)NC2CCCC2)c2ccncc2)cc1 (stereo not given)	TSHR antagonist -93.2 (no result: CBFb RUNX1 block, TRb SRC2 PPI, TexasRed fluor)
CCOc1ccc(N(CC(=O)NCc2ccc(F)cc2)C(=O)CCC(=O)Nc2nccs2)cc1	TSHR antagonist -94.6 (no result: CBFb RUNX1 block, TRb SRC2 PPI, TexasRed fluor)
CC(=O)c1cccc(N(C(=O)CNC(=O)c2ccco2)C(C(=O)NC2CCCC2)c2ccncc2)c1 (stereo not given)	none (no result: CBFb RUNX1 block, TRb SRC2 PPI, TexasRed fluor)
CCCCC(=Nc1ccc(N)cc1)C1=C(O)C(C(=O)OC)C(C)(C)CC1=O (stereo not given)	TRb SRC2 PPI inconclusive, TexasRed fluor inconclusive
Cc1cc(-c2ccc(N=Nc3c(S(=O)(=O)O)cc4cc(S(=O)(=O)O)cc(N)c4c3O)c(C)c2)ccc1N=Nc1c(S(=O)(=O)O)cc2cc(S(=O)(=O)O)cc(N)c2c1O	Eya2 phos inh inconclusive, TSHR antagonist -155.0, USP2a inh 10µM (no result: CBFb RUNX1 block, TRb SRC2 PPI, TexasRed fluor)
CN1C(=O)c2cccc3c(Cl)ccc(c23)C1=O	none
CCOc1cc(/C=C/c2ccc3cccc([N+](=O)[O-])c3n2)cc(Cl)c1O	TSHR antagonist -72.4, TexasRed fluor inconclusive
O=C(Nc1ccc([N+](=O)[O-])cc1Cl)c1cc(Cl)ccc1O	TSHR antagonist -90.6
CCOC(=O)N1CCN(Cc2nc3cc(NC(=O)c4ccccc4[N+](=O)[O-])ccc3n2C(C)C)CC1	TRb SRC2 PPI inconclusive, TexasRed fluor 8.91µM[quencher] (no result: Eya2 phos inh, CBFb RUNX1 block, TSHR antagonist, USP2a inh)
O=C(Nc1ccc2nc(SCC(=O)N3CCCc4ccccc43)sc2c1)c1ccccc1	none (no result: Eya2 phos inh, CBFb RUNX1 block, TSHR antagonist, USP2a inh)
